Inconclusive results are not listed. The source made the active and inactive calls. Calls come from the whole dose curve; as a rule, active = well fitted curve in the direction sought with a large enough effect; inconclusive = small, poorly fitted or top-dose-only effect, or another doubt; inactive = no such curve, though single readings can be large; an effect the other way counts as inactive or inconclusive.

Assay [1] concerns the target Calcium and integrin-binding protein 1 (Homo sapiens) (UniProt Q99828). As to the kind of experiment: Primary qHTS for Identification of Calcium Integrin Binding Protein 1 (CIB1) Competitor (AID 1508620).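 Note: GST tagged CIB1 binding a fluorescein labelled alphaIIb integrin peptide tracer; top concentration of the series differs between compounds; % is set by controls: 0 for no effect and ±100 for the full control effect.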 The following applies: CIB1-GST / FITC-alphaIIb peptide fluorescence polarization; series mostly up to 57.7 µM. The method, boiled down:
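CIB1-GST (1 uM final) and compound incubated 15 min at room temperature before adding FITC-alphaIIb peptide tracer (100 nM final). Competition for binding read by fluorescence polarization (ex 480, em 540) after another 15 min at room temperature.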
In general terms: In qHTS, concentration-response curves come from the screen itself.

Assay [2] can be described thus: Primary qHTS for inhibitors of nuclear receptor binding SET domain protein 2 (NSD2) in an isogenic RCH-ACV NSD2 p.E1099K mutant (9B) (AID 1645876). For activity change, negative = viability loss: % is set by controls: 0 for no effect and ±100 for the full control effect. Note: nearly all actives have a fitted effect of over 70% in size. The following applies: RCH-ACV NSD2 E1099K (9B) viability, CellTiter-Glo, 72 h; series mostly up to 44.9 µM.
Assay [3] is described as follows: Primary qHTS for inhibitors of nuclear receptor binding SET domain protein 2 (NSD2) in an RCH-ACV wild type WT cells (2C) (AID 1645877). For activity change, negative = cell killing: % is set by controls: 0 for no effect and ±100 for the full control effect. Note: nearly all actives have a fitted effect of over 70% in size. The following applies: RCH-ACV (leukaemia line) NSD2 WT (2C) viability, CellTiter-Glo, 72 h; series mostly up to 44.9 µM.
Assay [4] concerns the target Catechol O-methyltransferase (Homo sapiens) (UniProt P21964). As to the kind of experiment: Confirmatory Screen for Target Class Profiling of Small Molecule Inhibitors of Methyltransferases (AID 1745852). For activity change, negative = inhibition: % is set by controls: 0 for no effect and ±100 for the full control effect. The following applies: MTase-Glo luminescence, SAH detection, recombinant enzyme; measured here: COMT max response; stronger effect = lower value.
In assay [5] the target is Guanidinoacetate N-methyltransferase (Homo sapiens) (UniProt Q14353). Described as above. Particulars: MTase-Glo luminescence, SAH detection, recombinant enzyme; activity change, negative = inhibition: at 57.3 µM (top of the series) unless noted.
The target in assay [6] is Nicotinamide N-methyltransferase (Homo sapiens) (UniProt P40261). The assay is described as above. The following applies: MTase-Glo luminescence, SAH detection, recombinant enzyme; measured here: NNMT max response; stronger effect = lower value.
In assay [7] the target is Phenylethanolamine N-methyltransferase (Homo sapiens) (UniProt P11086). The assay is described as above. The following applies: MTase-Glo luminescence, SAH detection, recombinant enzyme; measured here: PNMT max response; stronger effect = lower value.
Chain of Phenylethanolamine N-methyltransferase (Homo sapiens) (P11086 whole entry, looked up): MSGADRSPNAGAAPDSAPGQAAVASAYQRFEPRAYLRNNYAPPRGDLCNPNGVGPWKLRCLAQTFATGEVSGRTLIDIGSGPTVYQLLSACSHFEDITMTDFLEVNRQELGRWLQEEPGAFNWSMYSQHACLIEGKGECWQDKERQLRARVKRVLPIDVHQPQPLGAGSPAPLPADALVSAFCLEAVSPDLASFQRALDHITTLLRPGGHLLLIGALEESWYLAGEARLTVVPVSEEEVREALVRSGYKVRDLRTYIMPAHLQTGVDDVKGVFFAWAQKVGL

Chain of Calcium and integrin-binding protein 1 (Homo sapiens) (Q99828 whole entry, looked up): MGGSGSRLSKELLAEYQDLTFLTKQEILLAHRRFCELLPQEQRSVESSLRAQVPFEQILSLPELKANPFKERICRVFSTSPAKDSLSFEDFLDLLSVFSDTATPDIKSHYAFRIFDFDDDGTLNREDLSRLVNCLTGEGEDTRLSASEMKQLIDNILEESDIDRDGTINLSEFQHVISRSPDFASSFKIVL
Chain of Nicotinamide N-methyltransferase (Homo sapiens) (P40261 whole entry, looked up): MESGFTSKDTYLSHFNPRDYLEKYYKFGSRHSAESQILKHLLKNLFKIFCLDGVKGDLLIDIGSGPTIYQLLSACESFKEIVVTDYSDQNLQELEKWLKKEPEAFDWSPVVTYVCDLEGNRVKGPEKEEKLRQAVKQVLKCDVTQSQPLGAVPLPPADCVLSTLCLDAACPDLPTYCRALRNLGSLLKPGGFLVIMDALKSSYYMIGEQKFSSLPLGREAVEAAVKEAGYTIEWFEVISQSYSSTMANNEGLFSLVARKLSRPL
Chain of Catechol O-methyltransferase (Homo sapiens) (P21964 whole entry, looked up): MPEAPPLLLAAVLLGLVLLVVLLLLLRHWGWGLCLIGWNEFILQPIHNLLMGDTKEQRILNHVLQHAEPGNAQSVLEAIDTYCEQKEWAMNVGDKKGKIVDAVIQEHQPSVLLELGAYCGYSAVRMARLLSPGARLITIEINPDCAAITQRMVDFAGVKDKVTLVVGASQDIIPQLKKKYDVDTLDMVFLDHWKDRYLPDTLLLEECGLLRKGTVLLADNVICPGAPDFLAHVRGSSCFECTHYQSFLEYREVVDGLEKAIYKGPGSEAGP

On to `C[C@@H]1O[C@@H](O[C@H]2[C@H](OC(=O)[C@]34CCC(C)(C)C[C@H]3C3=CCC5[C@@]6(C)C[C@@H](O)[C@@H](O)[C@@](C)(CO)C6[C@H](O)C[C@@]5(C)[C@]3(C)CC4)OC[C@H](O)[C@@H]2O)[C@H](O)[C@H](O)[C@H]1O[C@@H]1OC[C@@H](O)[C@H](O[C@H]2O[C@H](C)[C@@H](O)[C@H](O)[C@@H]2O)[C@H]1O` (some centres undefined), for which the Potency entry in assay [1] is “inactive”. Further, the activity change, negative = viability loss in assay [2] was -2.76% [at 9.23 µM] (inactive). For the same compound, in assay [3], the activity change, negative = cell killing was -1.27% [at 9.23 µM] (inactive).

With `CC(C)c1ccc2c(c1)C(O)CC1C(C)(CO)CCCC21C` (centres undefined), the Potency result in assay [1], in assay [2] and in assay [3] was “inactive” in each case.

On to `CC(=O)O[C@H]1C[C@@H](O)C(C)(C)C2C[C@@H](OC(C)=O)[C@]3(C)C(CC[C@@]4(C)[C@H](c5ccoc5)OC(=O)[C@H]5O[C@]543)[C@]21C` (some centres undefined), for which the Potency entry in assay [1], in assay [2] and in assay [3] was “inactive” in each case.

`C[C@H]1CCN2C[C@]34C[C@@]5(C(=O)Nc6c5ccc5c6OC=CC(C)(C)O5)C(C)(C)C3C[C@]12C(=O)N4C` (some centres undefined): the Potency entry in assay [1], in assay [2] and in assay [3] was “inactive” in each case.

As for `COc1cc(CO)ccc1O[C@@H]1O[C@H](CO)[C@@H](O)[C@H](O)[C@H]1O`, the Potency entry in assay [1], in assay [2] and in assay [3] was “inactive” each time.

For the compound `O=C1C[C@@]2(C(=O)N1)C(=O)N(Cc1ccc(Br)cc1F)C(=O)c1cccn12`, the Potency entry in assay [1], in assay [2] and in assay [3] was “inactive” each time.

`COC1CC(O[C@H]2CC[C@@]3(C)C(=CC[C@]4(O)C3[C@H](O)[C@@H](O)[C@]3(C)[C@@H]([C@H](C)O)CC[C@@]34O)C2)OC(C)C1OC1CC(OC)C(OC2CC(OC)C(OC3OC(C)C(OC4OC(CO)C(O)C(O)C4O)C(OC)C3O)C(C)O2)C(C)O1` (some centres undefined): the Potency entry in assay [1] is “inactive”. In assay [2], the activity change, negative = viability loss is 1.87% [at 9.23 µM] (inactive). The activity change, negative = cell killing in assay [3] was -2.18% [at 9.23 µM] (inactive).

In the case of `CCC1OC(=O)C(C)CC(C)C(=O)/C(C)=C/C(C)C(=O)/C=C/C1(C)O` (centres undefined), the Potency entry in assay [1], in assay [2] and in assay [3] was “inactive” throughout.

With `CC1=C(C(=O)OC2OC(COC3OC(CO)C(O)C(O)C3O)C(O)C(O)C2O)C(C)(C)CCC1` (centres undefined), the Potency entry in assay [1], in assay [2] and in assay [3] was “inactive” throughout.

As for `CC1(C(=O)O)CCCC2(C)C3CCC4CC3(CCC12)CC4C(=O)O` (centres undefined), the Potency result in assay [1], in assay [2] and in assay [3] was “inactive” in each case.

On to `COC(=O)C1=CO[C@@H](O[C@@H]2O[C@H](CO)[C@@H](O)[C@H](O)[C@H]2O)/C(=C\CO)[C@@H]1CC(=O)OCCc1ccc(O)cc1`, for which the Potency entry in assay [1], in assay [2] and in assay [3] was “inactive” each time.

Take `CCCCCOC(=O)Nc1nc(=O)n(C2O[C@H](C)[C@@H](O)[C@H]2O)cc1F` (some centres undefined): the Potency entry in assay [1], in assay [2] and in assay [3] was “inactive” each time.

With `COc1cc(C(=O)OC[C@@]2(O)CO[C@@H](O[C@H]3[C@H](Oc4ccc(O)cc4)O[C@H](CO)[C@@H](O)[C@@H]3O)[C@@H]2O)cc(OC)c1O`, the Potency result in assay [1], in assay [2] and in assay [3] was “inactive” in each case.

As for `COc1cc(/C=C/CO[C@@H]2O[C@H](CO)[C@@H](O)[C@H](O)[C@H]2O)cc(OC)c1O[C@@H]1O[C@H](CO)[C@@H](O)[C@H](O)[C@H]1O`, the Potency entry in assay [1], in assay [2] and in assay [3] was “inactive” each time.

With `COc1cc2c(cc1O)CC(O)(CO)C(CO)C2c1ccc(OC2OC(CO)C(O)C(O)C2O)c(OC)c1` (centres undefined), the Potency entry in assay [1], in assay [2] and in assay [3] was “inactive” each time.

With `CC(=O)/C=C/C1(O)C(C)CC(O[C@@H]2O[C@H](CO)[C@@H](O)[C@H](O)[C@H]2O)CC1(C)C` (some centres undefined), the Potency entry in assay [1], in assay [2] and in assay [3] was “inactive” in each case.

As to `C=C(C(=O)O)C1CC(O)C2(C)CCCC(C)(O)C2C1` (centres undefined), the Potency entry in assay [1], in assay [2] and in assay [3] was “inactive” each time.

On to `NC[C@@H]1O[C@@H](O[C@@H]2[C@@H](O[C@@H]3O[C@H](CO)[C@@H](O)[C@H]3O)[C@H](O)[C@@H](N)C[C@H]2N)[C@@H](N)[C@H](O)[C@H]1O`, for which the Potency entry in assay [1] was “inactive”. The activity change, negative = viability loss in assay [2] is 4.31% [at 9.23 µM] (inactive). For the same compound, the outcome in assay [3] was “inactive [at 9.23 µM]”.

As to `C=C[C@@]1(C)CCC2=C([C@H]1OC(C)=O)[C@H](OC(C)=O)CC1[C@](C)(C(=O)OC)CC[C@H](OC(C)=O)[C@]21C` (some centres undefined), the Potency result in assay [1], in assay [2] and in assay [3] was “inactive” throughout.

Regarding `COc1cc(O)cc(C)c1C(=O)OC1C(CO)OC(n2ccc(=O)[nH]c2=O)C1OC(C)=O` (centres undefined), the Potency result in assay [1], in assay [2] and in assay [3] was “inactive” throughout.

Turning to `CC1(C)CCC2(C(=O)O)C(O)CC3(C)C(=CCC4C5(C)CCC(OC6OC(CO)C(O)C(O)C6OC6OC(CO)C(O)C(O)C6OC6OCC(O)(CO)C6O)C(C)(C)C5CCC43C)C2C1` (centres undefined), in assay [1], the Potency result was “inactive”. Further, the activity change, negative = viability loss in assay [2] is 3.44% [at 9.23 µM] (inactive). Moreover, in assay [3], the activity change, negative = cell killing is 2.63% [at 9.23 µM] (inactive).

Regarding `C=C1[C@H]2CCC3[C@]4(C)CCC[C@@](C)(C(=O)O)C4CC[C@]3(C2)[C@H]1OC(C)=O` (some centres undefined), the Potency result in assay [1], in assay [2] and in assay [3] was “inactive” in each case.

Consider `C[C@H]1/C=C/C=C/C=C/C=C/C=C/[C@@H](O)[C@H](C(=O)O)[C@H](O)C[C@H](O)CCC[C@H](O)C[C@H](O)C[C@H](O)[C@@H](C)C(=O)O[C@@H]1C`, for which the Potency entry in assay [1], in assay [2] and in assay [3] was “inactive” in each case.

`C=CC(C)(O)C1CC2C3(C)CCCC(C)(C)C3C(O)C(O)C2(C)O1` (centres undefined): the Potency entry in assay [1], in assay [2] and in assay [3] was “inactive” in each case.

`C/C(=C\C(=O)C[C@@]12C(=O)O[C@]3(C)CC[C@H]1C[C@H]23)C(N)=O`: the Potency result in assay [1], in assay [2] and in assay [3] was “inactive” throughout.

As for `CC(C)/C=C1/NC(=O)C(C(C)C)n2c1nc1c(O)cccc1c2=O` (centres undefined), the Potency entry in assay [1], in assay [2] and in assay [3] was “inactive” throughout.

Turning to `C=CC(C)(O)CC/C=C(\C)COC1O[C@H](CO)[C@@H](O)[C@H](O)[C@H]1O` (some centres undefined), the Potency result in assay [1], in assay [2] and in assay [3] was “inactive” in each case. The activity was -76.9% in assay [4], -3.25% in assay [6] and -3.19% in assay [7]. The activity change, negative = inhibition in assay [5] is -6.43%.

In the case of `C=C[C@H]1[C@H](O[C@@H]2O[C@H](CO)[C@@H](O)[C@H](OC(=O)/C=C/c3ccc(O)c(OC)c3)[C@H]2O)OC=C2C(=O)OCC[C@]21O`, the Potency result in assay [1], in assay [2] and in assay [3] was “inactive” in each case. In addition, the activity in assay [4] is -63.6%; in assay [6] it was -4.35%; in assay [7] it was -4.62%. Besides, in assay [5], the activity change, negative = inhibition is -8.69% [at 29.8 µM].

`CCN(CCN(C)C)C(=O)CNCc1cc(C(N)=O)ccn1`: the Potency result in assay [1], in assay [2] and in assay [3] was “inactive” throughout.

Consider `CC1CC(=O)C2=C(O1)OC1(C)CCC3C(C)(C)C4OC4C(=O)C3(C)C1C2` (centres undefined), for which the Potency entry in assay [1], in assay [2] and in assay [3] was “inactive” throughout. Also, the activity in assay [4] was -27.1%; in assay [6], -84.6%; in assay [7] it was -2.49%. For the same compound, the activity change, negative = inhibition in assay [5] amounted to 0%.

With `COc1cc(C2Oc3c(OC)cc(/C=C/C(=O)OC4CC(O)(C(=O)O)CC(O)C4O)cc3C2CO)ccc1O` (centres undefined), the Potency result in assay [1], in assay [2] and in assay [3] was “inactive” in each case. Besides, the activity was -71.9% in assay [4], -1.14% in assay [6] and -2.58% in assay [7]. Also, the activity change, negative = inhibition in assay [5] was -2.32% [at 29.8 µM].

Source of the values: PubChem BioAssay (NCATS).
